# Screening results: PubChem BioAssay, Sanford-Burnham Center for Chemical Genomics
# A selection follows.
# CYP2C19 inhib – blocks human cytochrome P450 2C19; P33261; CYP2C19 Supersomes, luciferin-H EGE luminescence, 30 min; inhibition, % at 5 µM; hit rate 21% among 96,000;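 active = CYP2C19 inhibition above a set limit at 5 µM in the primary screen, cut at about 50% in these data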;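 note: plate controls were negative control wells for no effect and 2.5 mM tranylcypromine positive control for full effect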
# CYP2C9 inhib – human CYP2C9 inhibition; CYP2C9 Supersomes, luciferin-H conversion, luminescence; inhibition, % at 5 µM; hit rate 20% among 96,000;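 active = blocking of liver enzyme CYP2C9 beyond about 50% at 5 µM, limit read from the data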
# Mac1 fbg enh – CD11b/CD18-fibrinogen binding enhancement | K562 CD11b/CD18 adhesion to fibrinogen, ATPlite luminescence | activation, % at 10 µM | hit rate 0.07% among 93,000 | AID 1499;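 active = 10 µM primary screen giving 50% or more activity, confirmed by 40% or more on retest at that dose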
# CYP2C9 activ – CYP2C9 (human) activation; P11712; hit rate 1.4% among 96,000; recombinant CYP2C9, luciferin-H conversion, luminescence; hits give high values; factor 1 = untreated enzyme, 0 = blocked; activation factor at 5 µM; AID 1024;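 active = activation factor of 2 or more for CYP2C9 at a 5 µM dose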;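 note: 0 = sulfaphenazole-blocked wells and 1 = vehicle-only wells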
# CD11b adhes inh – CD11b/CD18-fibrinogen binding inhibition; P05107+P11215; K562 CD11b/CD18 adhesion to fibrinogen, ATPlite luminescence; Mn2+ added to activate the integrin; inhibition, % at 10 µM; hit rate 0.54% among 93,000; AID 1497;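 active = primary inhibition of 50% or more at 10 µM, then 40% or more on retest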
# CYP2C19 activ – activators of human cytochrome P450 2C19 | P33261 | recombinant CYP2C19, luciferin-H EGE luminescence; hits give high values; 0 = fully inhibited enzyme, 1 = untreated enzyme | activation factor at 5 µM | 96,000 tested, under 10 active | AID 1025;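 active = activation factor of at least 2 at 5 µM in the primary screen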;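 note: 0 = wells with 2.5 mM tranylcypromine and 1 = vehicle-only wells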
# * marks the source's active call; other numbers are inactive results; . = no result shown.
SMILES,CYP2C19 inhib,CYP2C9 inhib,Mac1 fbg enh,CYP2C9 activ,CD11b adhes inh,CYP2C19 activ
COc1ccc(C2SCC(=O)N2CCCN(C)C)cc1 (stereo not drawn),-18,3,-4,1,0,1.2
CCC(=O)Nc1ccc(Nc2nc(C)c([N+](=O)[O-])c(Nc3ccc(NC(=O)CC)cc3)n2)cc1,.,.,4,.,12,.
CCOC(=O)C1=C(C)NC(C)=C(C(=O)OCC)C1c1ccc(O)cc1,98*,98*,-3,0,-15,0
Cc1noc(C)c1COC(=O)c1cc(F)c(F)cc1Cl,77*,55*,-2,0.4,-6,0.2
Cc1cccc(C)c1Nc1nnc(SCc2cn3cccc(C)c3n2)s1,.,.,-2,.,7,.
CN(Cc1ccccc1)C(=O)c1ccccc1NC(=O)c1ccccc1,45,14,-1,0.9,4,0.6
COc1ccccc1-c1nnc2n1N=C(C(C)(C)C)CS2,79*,46,-4,0.5,5,0.2
CC(Sc1nnc(-c2ccccc2)c(-c2ccccc2)n1)C(=O)N1CCc2ccccc21 (stereo not drawn),.,.,-4,.,6,.
S=C1N(c2ccccc2)C(c2cccc3ccccc23)N2CCCN12 (stereo not drawn),18,34,-2,0.7,11,0.8
CCOC(=O)c1c(NC(=O)COC(=O)Cn2c(C(F)(F)F)nc3ccccc32)sc(C)c1C,-1,36,0,0.6,4,1
CCn1cc(Br)c(C(=O)N2CCN(c3ccccc3)CC2)n1,85*,-112,2,2.1*,6,0.2
CC(=O)NS(=O)(=O)c1ccc(NC(=O)c2ccc(Br)o2)cc1,-2,-11,0,1.1,-2,1
